Source: PubChem BioAssay AID1159580 (chemical genetic matrix, 2015)
In all, about 5,500 compounds went through this assay and about 2,000 (36%) were called active. Another 18% or so got no clear call; they are omitted. Rule as the data show it: active = normalized growth mostly below about 0.91 (no sharp cut-off); inconclusive = no clear call, values can overlap the other calls; inactive = mostly above about 0.92. Some of the results follow.

Test: chemical genetic growth profiling, strain panel (AID 1159580);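 also: tested at 20 µM; growth read once vehicle control cultures reached saturation at 30 °C; 1 = growth at the plate median or of vehicle wells; lower values mean less growth of the strain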
Details: growth OD

Measured: normalized growth

NC(=O)NCCCC(N)C(=O)O (configuration not stated)
inactive: S. cerevisiae deletion strains, locus YJR075W, strain HOC1, hits give low values 1.03 | S. cerevisiae deletion strains, locus YKL009W, strain mrt4, hits give low values 0.984 | S. cerevisiae deletion strains, locus YKL068W, hits give low values 0.999 | S. cerevisiae deletion strains, locus YKL085W, strain MDH1 (second series), hits give low values 1 | S. cerevisiae deletion strains, locus YKL085W, strain MDH1, hits give low values 1 | S. cerevisiae deletion strains, locus YKL160W, strain elf1, hits give low values 0.979 | S. cerevisiae deletion strains, locus YKL190W, strain CNB1, hits give low values 1.02 | S. cerevisiae deletion strains, locus YKR001C, strain vps1, hits give low values 1 | S. cerevisiae deletion strains, locus YKR026C, strain gcn3, hits give low values 1 | S. cerevisiae deletion strains, locus YKR091W, strain srl3, hits give low values 0.997 | S. cerevisiae deletion strains, locus YLL001W, strain dnm1, hits give low values 1 | S. cerevisiae deletion strains, locus YLL026W, hits give low values 1.01 | S. cerevisiae deletion strains, locus YLL041C, strain sdh2, hits give low values 0.987 | S. cerevisiae deletion strains, locus YLR027C, strain aat2, hits give low values 0.996 | S. cerevisiae deletion strains, locus YLR039C, strain RIC1, hits give low values 1.03 | S. cerevisiae deletion strains, locus YLR058C, strain SHM2, hits give low values 1.02 | S. cerevisiae deletion strains, locus YLR102C, strain apc9, hits give low values 0.997 | S. cerevisiae deletion strains, locus YLR113W, strain HOG1, hits give low values 1.02 | S. cerevisiae deletion strains, locus YLR221C, strain rsa3, hits give low values 0.971 | S. cerevisiae deletion strains, locus YLR258W, strain gsy2, hits give low values 1.03 | S. cerevisiae deletion strains, locus YLR262C, strain YPT6 (second series), hits give low values 1 | S. cerevisiae deletion strains, locus YLR262C, strain YPT6, hits give low values 1.04 | S. cerevisiae deletion strains, locus YLR268W, strain sec22, hits give low values 0.989 | S. cerevisiae deletion strains, locus YLR320W, strain mms22, hits give low values 1.03 | S. cerevisiae deletion strains, locus YLR330W, strain CHS5, hits give low values 1.01 | S. cerevisiae deletion strains, locus YLR342W, strain FKS1 (second series), hits give low values 1.01 | S. cerevisiae deletion strains, locus YLR342W, strain FKS1, hits give low values 1.01 | S. cerevisiae deletion strains, locus YLR357W, strain rsc2, hits give low values 1.01 | S. cerevisiae deletion strains, locus YLR370C, strain arc18, hits give low values 0.987 | S. cerevisiae deletion strains, locus YLR371W, strain rom2, hits give low values 0.995 | S. cerevisiae deletion strains, locus YLR384C, strain iki3, hits give low values 1 | S. cerevisiae deletion strains, locus YLR418C, strain cdc73, hits give low values 0.989 | S. cerevisiae deletion strains, locus YML016C, strain PPZ1, hits give low values 1.02 | S. cerevisiae deletion strains, locus YML032C, strain rad52, hits give low values 0.999 | S. cerevisiae deletion strains, locus YML120C, strain ndi1, hits give low values 0.962 | S. cerevisiae deletion strains, locus YML124C, strain tub3, hits give low values 0.989 | S. cerevisiae deletion strains, locus YMR058W, strain fet3, hits give low values 0.983 | S. cerevisiae deletion strains, locus YMR078C, strain ctf18, hits give low values 0.992 | S. cerevisiae deletion strains, locus YMR125W, strain sto1, hits give low values 1.01 | S. cerevisiae deletion strains, locus YMR129W, hits give low values 0.991 | S. cerevisiae deletion strains, locus YMR205C, strain PFK2, hits give low values 1.05 | S. cerevisiae deletion strains, locus YMR223W, strain ubp8, hits give low values 0.998 | S. cerevisiae deletion strains, locus YMR231W, strain pep5, hits give low values 1.01 | S. cerevisiae deletion strains, locus YMR263W, strain SAP30, hits give low values 1.02 | S. cerevisiae deletion strains, locus YMR307W, strain GAS1, hits give low values 1.02 | S. cerevisiae deletion strains, locus YNL067W, strain RPL9B, hits give low values 1.04 | S. cerevisiae deletion strains, locus YNL071W, strain lat1, hits give low values 0.999 | S. cerevisiae deletion strains, locus YNL128W, strain TEP1, hits give low values 1.04 | S. cerevisiae deletion strains, locus YNL153C, strain GIM3, hits give low values 1.02 | S. cerevisiae deletion strains, locus YNL183C, strain NPR1, hits give low values 0.963 | S. cerevisiae deletion strains, locus YNL209W, strain ssb2, hits give low values 1 | S. cerevisiae deletion strains, locus YNL233W, strain BNI4, hits give low values 1.02 | S. cerevisiae deletion strains, locus YNL248C, strain rpa49, hits give low values 0.941 | S. cerevisiae deletion strains, locus YNL250W, strain rad50, hits give low values 1 | S. cerevisiae deletion strains, locus YNL271C, strain bni1, hits give low values 0.992 | S. cerevisiae deletion strains, locus YNL298W, strain CLA4, hits give low values 1.01 | S. cerevisiae deletion strains, locus YNL307C, strain MCK1, hits give low values 0.981 | S. cerevisiae deletion strains, locus YNL322C, strain KRE1 (second series), hits give low values 0.988 | S. cerevisiae deletion strains, locus YNL322C, strain KRE1, hits give low values 1.02 | S. cerevisiae deletion strains, locus YNR049C, strain mso1, hits give low values 1 | S. cerevisiae deletion strains, locus YNR052C, strain pop2, hits give low values 1 | S. cerevisiae deletion strains, locus YOL006C, strain TOP1, hits give low values 1.04 | S. cerevisiae deletion strains, locus YOL012C, strain htz1 1.42 | S. cerevisiae deletion strains, locus YOL147C, strain pex11, hits give low values 0.994 | S. cerevisiae deletion strains, locus YOR001W, strain rrp6, hits give low values 0.958 | S. cerevisiae deletion strains, locus YOR061W, strain CKA2, hits give low values 1.03 | S. cerevisiae deletion strains, locus YOR069W, strain VPS5, hits give low values 1.01 | S. cerevisiae deletion strains, locus YOR070C, strain gyp1, hits give low values 0.999 | S. cerevisiae deletion strains, locus YOR080W, strain dia2, hits give low values 1.01 | S. cerevisiae deletion strains, locus YOR083W, strain WHI5, hits give low values 0.958 | S. cerevisiae deletion strains, locus YOR106W, strain vam3, hits give low values 0.978 | S. cerevisiae deletion strains, locus YOR136W, strain idh2, hits give low values 0.988 | S. cerevisiae deletion strains, locus YOR144C, strain elg1, hits give low values 0.993 | S. cerevisiae deletion strains, locus YOR184W, strain ser1, hits give low values 0.99 | S. cerevisiae deletion strains, locus YOR231W, strain MKK1, hits give low values 0.991 | S. cerevisiae deletion strains, locus YOR265W, strain rbl2, hits give low values 0.998 | S. cerevisiae deletion strains, locus YOR270C, strain vph1, hits give low values 0.964 | S. cerevisiae deletion strains, locus YOR290C, strain snf2, hits give low values 1 | S. cerevisiae deletion strains, locus YOR316C, strain cot1, hits give low values 0.996 | S. cerevisiae deletion strains, locus YPL051W, strain arl3, hits give low values 0.981 | S. cerevisiae deletion strains, locus YPL055C, strain LGE1, hits give low values 1.07 | S. cerevisiae deletion strains, locus YPL078C, strain atp4, hits give low values 0.949 | S. cerevisiae deletion strains, locus YPL106C, strain sse1, hits give low values 1.03 | S. cerevisiae deletion strains, locus YPL240C, strain hsp82, hits give low values 0.988 | S. cerevisiae deletion strains, locus YPL241C, strain CIN2, hits give low values 1.01 | S. cerevisiae deletion strains, locus YPL256C, strain CLN2, hits give low values 0.988 | S. cerevisiae deletion strains, locus YPR119W, strain clb2, hits give low values 0.995 | S. cerevisiae deletion strains, locus YPR141C, strain kar3, hits give low values 1 | S. cerevisiae deletion strains, locus YPR163C, strain tif3, hits give low values 0.989 | S. cerevisiae deletion strains, locus YPR167C, strain met16, hits give low values 0.995 | S. cerevisiae deletion strains, strain wtn01, hits give low values 0.986 | S. cerevisiae strains, strain wild type, hits give low values 1.01
